Tested on: Aedes aegypti larvae
Experiment: larval motility relative to same well at 0 h (fraction); higher = more motile (less active compound), active = 0.4 or less
Details: 10 µM
Summary of the method: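 Relative motility is the score of a well divided by its own score at the first recording. Movies were made with INVAPP at 0, 2 and 24 h, each having 200 frames at 100 ms intervals. Larvae of Aedes aegypti, from 18–24 h hatches in pond salt solution with yeast at 25 °C, sat at about 10 per well (100 µL) in 96-well plates with compounds at 10 µM and 1% v/v DMSO. Solvent and larvicide control wells were included on every plate, and values are medians of three independent larval batches.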

Row | Compound | larval motility (2 h) | larval motility (24 h)
1 | C[C@@H](O)[C@H](N)C(=O)NS(=O)(=O)c1cccc(-c2ccc3[nH]ncc3c2)c1 | 0.665 (inactive) | 0.913 (inactive)
2 | COc1cc(Cc2cc(N)nc(N)n2)cc(OC)c1OC | 0.774 (inactive) | 1.44 (inactive)
3 | COC(=O)Nc1nc2cc(Sc3ccccc3)ccc2[nH]1 | 0.997 (inactive) | 0.306 (active)
4 | CCCCc1ccc(S(=O)(=O)Nc2cc(C)on2)cc1 | 0.511 (inactive) | 0.633 (inactive)
5 | CCc1cc(O)c(Oc2cccnc2N)cc1F | 1.72 (inactive) | 1.42 (inactive)
6 | O=S(=O)(Nc1ccc(-n2cccc2)cc1)c1ccc(Cl)c(Cl)c1 | 1.06 (inactive) | 0.808 (inactive)
7 | COc1ccc2sc3c(c2c1)NC(C)CNC3=O (configuration not stated) | 0.748 (inactive) | 0.959 (inactive)
8 | Oc1ccc(NCc2ccccc2OCc2ccccc2)cc1 | 0.844 (inactive) | 1.62 (inactive)
9 | Nc1ccc2oc(=O)ccc2c1I | 0.518 (inactive) | 0.509 (inactive)
10 | O=C1[C@H](CC[C@H](O)c2ccc(F)cc2)[C@@H](c2ccc(O)cc2)N1c1ccc(F)cc1 | 0.873 (inactive) | 1.08 (inactive)
11 | Cn1cc(NC(=O)c2cc(NC(=O)c3ccc(/C=C/c4cnc5ccccc5c4)cc3)cn2C)cc1C(=O)NCCN1CCOCC1 | 1.3 (inactive) | 0.773 (inactive)
12 | C=C(C)[C@@H]1CC[C@]2(C(=O)O)CC[C@]3(C)[C@H](CC[C@@H]4[C@@]5(C)CC[C@H](O)C(C)(C)[C@@H]5CC[C@]43C)[C@@H]12 | 1.08 (inactive) | 1.18 (inactive)
13 | N#CCN1C(=O)COc2cc(F)c(N3C(=O)c4ccccc4C3=O)cc21 | 0.915 (inactive) | 1.91 (inactive)
14 | COc1cc(C2C3=C(CC(C)(C)CC3=O)Nc3ccccc3N2C(C)=O)ccc1OCc1ccccc1 (configuration not stated) | 0.542 (inactive) | 0.617 (inactive)
15 | CN1CCN(Cc2ccc(-c3cnc4[nH]cc(-c5ccc6[nH]ccc6c5)c4c3)cc2)CC1 | 0.696 (inactive) | 0.967 (inactive)
16 | Nc1nc(NC2Cc3ccc(F)cc3C2)nc(N2CCCCC2)n1 (configuration not stated) | 0.662 (inactive) | 0.628 (inactive)
17 | Cc1cc(CCCOc2c(C)cc(-c3noc(C(F)(F)F)n3)cc2C)on1 | 1.46 (inactive) | 0.903 (inactive)
18 | N#Cc1cc([N+](=O)[O-])ccc1Oc1ccccc1Cl | 1.05 (inactive) | 1.15 (inactive)
19 | O=C1C=C(c2ccccc2)S(=O)(=O)c2ccccc21 | 0.748 (inactive) | 1.01 (inactive)
20 | O=C1NC(=O)C(Br)=C1Br | 0.672 (inactive) | 0.484 (inactive)
21 | Cc1[nH]c2ccccc2c1CCNCc1ccc(/C=C/C(=O)NO)cc1 | 1.05 (inactive) | 1.18 (inactive)
22 | C[C@H](c1cccc2ccccc12)N(C)Cc1ccccc1 | 1.02 (inactive) | 1.26 (inactive)
23 | COc1ccc(NC(=O)CC2Sc3ncnn3C2=O)cc1 (configuration not stated) | 0.728 (inactive) | 0.333 (active)
24 | NC(=O)c1cnccn1 | 0.745 (inactive) | 1 (inactive)
25 | NC(=S)N/N=C/c1ncccc1N | 0.987 (inactive) | 0.773 (inactive)
26 | Cc1oncc1C(=O)Nc1ccc(C(F)(F)F)cc1 | 0.743 (inactive) | 0.744 (inactive)

Reference: the supplement of paper PMC8540655
